Data: the supplement of paper PMC12669032
A number with no mark means an inactive call.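 The calls were made as follows: active = AUC reduced over 20% with Padj below 0.05 in at least 2 of 3 replicates; inactive = otherwise.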

test system: Bacteroides dorei; experiment: growth AUC relative to DMSO control (median of replicates) (fraction); higher = more growth (less inhibition), active = hit call of the paper; conditions: 20 µM; 24 h
In short: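 For each compound at 20 µM (1% DMSO), gut bacterial monocultures seeded at OD600 0.05 grew anaerobically in mGAM at 37 °C in round-bottom 96-well plates. Hourly OD600 readings over 24 h gave growth curves whose minimum OD was set to 0. Area under these curves was normalised to the plate median of solvent-only wells, or to row and column medians on the industrial chemical plate. Values are medians of three biological replicates grown on separate days.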

| Structure (SMILES) | growth AUC |
| --- | --- |
| Nc1cccc(O)c1 | 1 |
| CCc1cccc(C)c1NC(C)C(=O)O (racemic) | 0.931 |
| CCc1ccc(C(c2ccc(CC)cc2)C(Cl)Cl)cc1 | 1.02 |
| CC(C)N(C(=O)CS(=O)CC(=O)O)c1ccc(F)cc1 (centres undefined) | 0.969 |
| O=[N+]([O-])c1ccc(Oc2c(Cl)cc(Cl)cc2Cl)cc1 | 1.01 |
| CCOC(=O)c1nc(C(Cl)(Cl)Cl)n(-c2ccc(Cl)cc2Cl)n1 | 0.99 |
| Cc1ccc2c(c1)[C@H](Nc1nc(N)nc(C(C)F)n1)[C@@H](C)C2 (some centres undefined) | 0.989 |
| CCCCCCCC(=O)Oc1c(Br)cc(C#N)cc1Br | 1.04 |
| CCNc1nc(N)[nH]c(=O)n1 | 1.01 |
| CN(C)C(=O)Nc1cc(C(C)(C)C)on1 | 1.01 |
| O=C(NC(=O)c1c(F)cccc1F)Nc1cc(C(F)(F)F)cc(C(F)(F)F)c1Cl | 0.982 |
| COC(=O)CSc1cc(N=c2sc(=O)n3n2CCCC3)c(F)cc1Cl | 0.945 |
| CCN(Cc1c(F)cccc1Cl)c1c([N+](=O)[O-])cc(C(F)(F)F)cc1[N+](=O)[O-] | 1.02 |
| CCNC(=O)[C@@H](C)OC(=O)Nc1ccccc1 | 0.992 |
| CON=C(Cc1cccnc1)c1ccc(Cl)cc1Cl | 0.938 |
| COC(=O)Nc1ccc(Cl)c(Cl)c1 | 0.969 |
| CC[N+](CC)(CC(=O)Nc1c(C)cccc1C)Cc1ccccc1.O=C([O-])c1ccccc1 | 1.04 |
| CC(C)(C)[C@@H](O)[C@@H](Cc1ccc(Cl)cc1)n1cncn1 (mixture of isomers) | 0.909 |
| COCC(=O)N(c1c(C)cccc1C)C(C)C(=O)O (centres undefined) | 1.01 |
| COC(=O)c1ccccc1S(=O)(=O)NC(=O)n1nc(OCC(C)O)n(C)c1=O (centres undefined) | 0.992 |

| Structure (SMILES) | growth AUC |
| --- | --- |
| CCOC(=O)Cc1[nH]nc2ccc(Cl)cc12 | 0.996 |
| CCCCCCCC/C=C\CCCCCCCC(N)=O | 0.977 |
| COC1CCC2(CC1)NC(=O)C(c1cc(C)ccc1C)=C2OC1OC(CO)C(O)C(O)C1O (centres undefined) | 0.993 |
| COC(=O)c1ccc(C(F)(F)F)nc1S(=O)(=O)[N-]C(=O)Nc1nc(OC)cc(OC)n1.[Na+] | 1.01 |
| COC1CCC2(CC1)NC(=O)C(c1cc(C)ccc1C)=C2O (centres undefined) | 1.02 |
| O=C(Nc1ccc(O)cc1-c1ccc(Cl)cc1)c1cccnc1Cl | 1.03 |
| Cc1nn(C)c(F)c1C(=O)Nc1ccccc1C(C)CC(C)C (centres undefined) | 0.988 |
| O=C(NCc1ncc(C(F)(F)F)cc1Cl)c1c(Cl)cccc1Cl | 0.975 |
| CC1COc2ccccc2N1C(=O)C(Cl)Cl (centres undefined) | 0.876 |
| CCc1cccc(C)c1NC(=O)C(=O)O | 1 |
| Cc1[nH]oc(=O)c1N=Nc1ccccc1Cl | 0.951 |
| COc1ccccc1C(=O)NS(=O)(=O)c1ccc(C(=O)NC2CC2)cc1 | 1 |
| O=C(O)c1ccc(Cl)cc1Cl | 0.994 |
| CCCCCCCC/C=C\CCCCCCCCCCCCC | 1.05 |
| COC(=O)COc1ccc(Cl)cc1C | 1.01 |
| CC(C)OC(=O)N[C@H](C(=O)N[C@H](C)c1nc2ccc(F)cc2s1)C(C)C | 0.934 |
| CCNc1nc(N)nc(Cl)n1 | 1.01 |
| Cc1nn(C)c(OCC(=O)c2ccccc2)c1C(=O)c1ccc(Cl)cc1Cl | 0.987 |
| Cc1cc(C)c(C2=C(O)C3(CCCC3)OC2=O)c(C)c1 | 1.01 |
